# Only some compounds are listed: those with a hit (about 9.2% of all), similar ones and a draw of the others.
# USP17 block: blocks human USP17 ubiquitin-rhodamine cleavage | 47,000 tested, 6.5% active | purified USP17, Ub-rhodamine cleavage fluorescence, 3 h | inhibition, % at 50 µM | A8MUK1
# USP10 block: blocks human USP10 ubiquitin-rhodamine cleavage. purified USP10, Ub-rhodamine fluorescence, 60 min. inhibition, % at 20 µM. 47,000 tested, 1.1% active. AID 1645856
# UCHL1 block: inhibitors of human UCHL1 deubiquitinase. 47,000 tested, 0.2% active. inhibition, % at 20 µM. purified UCHL1, Ub-rhodamine cleavage fluorescence. AID 1645859. P09936
# OTUD3 inh: blocks human OTUD3 ubiquitin-rhodamine cleavage | Q5T2D3 | purified OTUD3, Ub-rhodamine fluorescence, 2 h | inhibition, % at 25 µM | 47,000 tested, 0.7% active | AID 1645858
# USP8 block: inhibitors of human USP8 deubiquitinase; 47,000 tested, 4.2% active; purified USP8, Ub-rhodamine cleavage fluorescence, 30 min; inhibition, % at 20 µM; P40818
# USP7 inh: inhibitors of human USP7 deubiquitinase. Q93009. inhibition, % at 20 µM. purified USP7, Ub-rhodamine cleavage fluorescence. 47,000 tested, 0.3% active
# Starred values were filed as active, the others as inactive; . = no result given. No stated cut-off is given here; in the data, active means inhibition above about 30%; inactive means the rest.
SMILES,USP17 block,USP10 block,UCHL1 block,OTUD3 inh,USP8 block,USP7 inh
Cc1ccc2[nH]c3c(=O)n(CCN4CCCC4)cnc3c2c1,5,0,1,11,15,-8
CCOc1ccc(CC(=O)Nc2ccc(-c3cn4cccnc4n3)cc2)cc1,68*,14,22,-6,40*,-24
Cc1ccc(O)c(-c2cc(C(=O)Nc3ccccc3Cl)[nH]n2)c1,68*,6,-1,-7,5,4
COc1cc(C2CCN(C(=O)c3ccccc3)CC2)on1,11,2,0,10,32*,-1
COc1ccc(CCn2c(-c3ccccc3C)nc3c(c(=O)c4ccccc4n3C)c2=O)cc1,.,0,0,9,10,8
N#Cc1c(-c2ccccc2)ccn(Cc2cccc(C(F)(F)F)c2)c1=O,53*,13,1,3,17,8
Cc1cc(C)cc(-n2ccn3c(CCC(=O)Nc4cccc(F)c4)nnc3c2=O)c1,1,9,0,-8,-20,9
Cc1c(Cl)cccc1NC(=O)c1ccc(CN2CCc3ccccc3C2)cc1,13,11,5,2,21,8
Cc1ccsc1CNC(=O)Nc1ccc(C(F)(F)F)cc1,43*,5,2,9,24,9
NC(N)=NCCC(=O)N1CCc2nc3ccccc3n2C(Cc2ccccc2)C1 (configuration not stated),-27,0,-2,-3,-88,-7
O=C(O)c1c(CNCc2cccs2)c2ccccc2n1Cc1cccc(F)c1,47*,-10,-136,0,0,-176
CC(C)c1c(O)ccc2c1CCC1[C@@](C)(C=O)CCC[C@]21C (some centres not stated),35*,13,8,9,5,8
CCN1CCN(c2ccc(-c3ccc(C)c(S(=O)(=O)N4CCCC4)c3)nn2)CC1,-1,-4,1,2,2,1
Nc1nccnc1CC1CCCN(Cc2cnccn2)C1 (configuration not stated),-32,-8,-3,-17,-46,-4
CCc1cnc(N2CCC3(CC2)CNS(=O)(=O)c2ccccc2OC3)nc1,3,0,0,13,-21,4
O=C(CSc1nnc(-c2ccncc2)n1Cc1ccccc1)c1ccc2[nH]c(O)cc2c1,58*,-3,-5,-5,65*,-1
CC1(c2ncc(CNS(=O)(=O)c3ccccc3)cn2)CCCCO1 (configuration not stated),11,-2,0,9,-2,7
Cc1nc2ccc(NC(=O)c3ccccc3OCC(=O)Nc3ccccc3F)cc2s1,-171,-7,-110,-176,-223,-132
O=C(Cc1ccccc1)Nc1ncc2c(n1)CC(c1cccs1)CC2=O (configuration not stated),-3,-6,-6,-12,-11,-57
O=C(Nc1ccc(-c2nc3ccccc3o2)cc1)c1ccc(S(=O)(=O)N2CCc3ccccc3C2)cc1,35*,26,-2,10,-10,8
Cc1c(Cl)cccc1S(=O)(=O)N1CCCC(c2nnc(C(F)(F)F)o2)C1 (configuration not stated),-8,1,0,-6,-1,-8
Cc1ccccc1NC(=O)CN1C(=O)CC(c2ccccc2)S(=O)(=O)c2ccccc21 (configuration not stated),23,0,2,14,-2,-1
CC(=O)Nc1cc(-c2cccc(CO)c2)cn2c(-c3ccc(S(C)(=O)=O)cc3)cnc12,-11,-4,-4,-15,-22,-5
O=C(CN1C(=O)CSc2cccn2-c2ccccc21)NCc1ccc(Cl)cc1,40*,0,1,24,-78,-1
CC(=O)c1ccc(N2CCN(C(=O)c3ccc(-c4noc(C)n4)cc3)CC2)cc1,0,-6,0,0,5,2
SMILES,USP17 block,USP10 block,UCHL1 block,OTUD3 inh,USP8 block,USP7 inh
COc1ccc(NC(=O)CCc2cccc3[nH]ccc23)cc1,0,0,3,5,9,6
COc1ccc(NC(=O)c2ccc(-c3ccc(N4CCCC4)nn3)cc2)c(OC)c1,41*,-4,0,10,10,-15
Cc1ccc(NS(=O)(=O)c2ccc3c(c2)NC(=O)CC(C)S3)cc1F (configuration not stated),-14,1,0,-15,3,0
O=C(C(c1ccccc1)c1ccccc1)N1CCC(c2nc3c(nnn3Cc3c(F)cccc3Cl)c(=O)[nH]2)CC1,51*,27,7,16,12,4
c1ccc(-c2cc(-c3csc(-c4ccc5c(c4)OCCO5)n3)on2)cc1,51*,2,2,40*,-23,10
O=C(Cn1c(=O)c2cccn2c2ccccc21)NCc1ccc(F)cc1,0,30,2,0,17,15
Cc1ccc(NC(=O)c2cc(-c3ccncc3)n[nH]2)c(Cl)c1,64*,1,0,0,-1,6
O=c1c(S(=O)(=O)c2cc(F)cc(F)c2)c[nH]c2cc(Cl)ccc12,52*,22,8,4,80*,26
Cc1ccc(-n2c(=O)c3ccc(C(=O)NCc4ccco4)cc3n(CC(=O)NCCC3=CCCCC3)c2=O)cc1,-4,45*,-1,-15,43*,3
O=C(CNC(=O)c1cc2ccccc2o1)Nc1ccc2c(c1)OCCO2,63*,6,3,14,6,3
Nc1ccc(NS(=O)(=O)c2ccc3c(c2)OCCCO3)cc1,16,1,1,-3,33*,-1
O=C1Cc2cc(S(=O)(=O)N3CCC([C@@H]4NC(=O)N[C@H]5OCCC[C@H]54)CC3)ccc2N1,3,-4,2,7,43*,-4
CCCn1c(=O)n(CC(=O)c2ccc(Cl)cc2)c2c(C(N)=O)nc(-c3ccco3)nc21,38*,-1,-4,-34,-10,6
Cc1ccc(Cn2nnc3c(=O)[nH]c(C4CCN(S(=O)(=O)c5ccc(S(=O)(=O)NC6CCCC6)cc5)CC4)nc32)cc1,-20,34*,5,10,-228,10
O=C(Cn1ccc2ccn(Cc3ccccc3)c2c1=O)Nc1cccc(F)c1,49*,9,-1,4,32*,6
CCC1(C)Cc2c(sc3nc(SCC(=O)Nc4ccc(C(C)=O)cc4)nc(N)c23)CO1 (configuration not stated),63*,16,1,4,-1,3
Cc1ccc(NC(=O)CNC(=O)c2cc3ccccc3o2)cc1,55*,14,1,-2,-7,3
COC(=O)c1ccccc1NC(=O)c1sccc1Oc1ccc(F)cc1[N+](=O)[O-],12,2,6,15,12,10
Cc1ccc2[nH]c3c(=O)n(CC4CCCO4)cnc3c2c1 (configuration not stated),68*,3,-1,3,4,-1
O=C(NC1CCCCC1)C1CCN(C(=O)c2cc(-c3cccnc3)n[nH]2)CC1,-1,-2,-2,7,-9,0
O=C(Nc1ccc(F)cc1)c1ccc(-c2ccc(N3CCCC3)nn2)cc1,13,0,3,9,49*,4
Cc1ccc(C2=NC3(CCN(C(=O)Cc4ccccc4)CC3)NC2=O)cc1,7,0,0,7,10,0

# Assay outcomes deposited in PubChem BioAssay by Buhrlage Lab, Dana-Farber Cancer Institute and Novartis Institutes for BioMedical Research (Cambridge, Mass).
